Assay [1] in a line: NCI Yeast Anticancer Drug Screen. Data for the rad50 strain (AID 155).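 Note: 0% = growth of vehicle-only cultures of the same strain.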 The settings on record: S. cerevisiae rad50 strain growth inhibition, stronger effect = higher value. In outline: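 Growth of the mutant yeast was measured after compound exposure and referenced to vehicle-treated cultures.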
The nature of assay [2]: NCI Yeast Anticancer Drug Screen. Data for the mec2-1 strain (AID 157). The settings on record: S. cerevisiae mec2-1 strain, stronger effect = higher value. In outline: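 mec2-1 yeast strain, carrying an alteration in DNA damage repair or cell cycle control, was exposed to compounds; growth inhibition was measured relative to vehicle-treated controls.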
The nature of assay [3]: NCI Yeast Anticancer Drug Screen. Data for the sgs1 mgt1 strain (AID 161).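 Note: 0% = growth of cultures given vehicle only.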 The settings on record: S. cerevisiae sgs1 mgt1 strain, stronger effect = higher value. The procedure, abridged: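 This yeast growth screen uses a strain with defined DNA-repair lesions; compound-treated growth is compared with vehicle-treated growth.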
Assay [4] in a line: NCI Yeast Anticancer Drug Screen. Data for the cln2 rad14 strain (AID 165).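 Note: 0% = growth equal to vehicle treated cultures.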 The settings on record: S. cerevisiae cln2 rad14 strain, stronger effect = higher value. The procedure, abridged:
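Yeast carrying cln2 and rad14 alterations (cell cycle control and DNA damage repair) were exposed to compounds. Growth inhibition was measured against vehicle-treated controls.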

A short description of assay [5]: NCI Yeast Anticancer Drug Screen. Data for the bub3 strain (AID 167). The settings on record: S. cerevisiae bub3 mutant strain, stronger effect = higher value. The procedure, abridged: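 Whole-cell yeast assay. The mutant strain was incubated with compounds, and growth inhibition was determined by comparison with vehicle-treated cells.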
A short description of assay [6]: NCI Yeast Anticancer Drug Screen. Data for the mlh1 rad18 strain (AID 175). The note with it: S. cerevisiae mlh1 rad18 strain growth inhibition, stronger effect = higher value. The procedure, abridged:
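Growth inhibition of the yeast strain was measured after compound exposure and expressed relative to vehicle-treated controls. The strain carries defined defects in DNA damage repair.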

Where [7] appears, read: at 5.0 µM (retest, dose inferred, filed as 0.5).
Setting [8] is: at 50.0 µM (retest, dose inferred, filed as 5.0).

This is part of a sample that, as a whole, favours compounds with a hit. Of some 79,000 tested, about 15% had one in any assay. Values without a mark were called inactive. The source made the active and inactive calls. Cut-off read from the data, not from the text of the source: active = growth inhibition above about 70%; inactive = the rest.

For the compound `CCN(CC)CC(=O)O[C@]1(CC)C(=O)OCc2c1cc1n(c2=O)Cc2cc3ccccc3nc2-1`, the growth inhibition in assay [1] (setting [7]) was 93% (active); in assay [1] (setting [8]), 97% (active); in assay [1] (at 50.0 µM), 83.2% (active); in assay [2] (setting [7]) it was 58%; in assay [2] (setting [8]), 98% (active); in assay [2] (at 50.0 µM) it was 87% (active). For the same compound, the growth inhibition in assay [3] (setting [7]) was 45%; in assay [3] (setting [8]) it was 97% (active); in assay [3] (at 50.0 µM), 85.1% (active); in assay [4] (setting [7]), 44%; in assay [4] (setting [8]) it was 93% (active); in assay [4] (at 50.0 µM), 62.5%. The growth inhibition is 43% in assay [5] (setting [7]); 97% (active) in assay [5] (setting [8]); 81.5% (active) in assay [5] (at 50.0 µM); 91% (active) in assay [6] (setting [7]); 96% (active) in assay [6] (setting [8]); 85.6% (active) in assay [6] (at 50.0 µM).
Take `O=C(c1ccc(Br)cc1)C1C(c2ccccc2)N1C1CCCCC1` (centres undefined): the growth inhibition was 1% in assay [1] (setting [7]); 79% (active) in assay [1] (setting [8]); 95.7% (active) in assay [1] (at 50.0 µM); 0% in assay [2] (setting [7]); 73% (active) in assay [2] (setting [8]); 96.6% (active) in assay [2] (at 50.0 µM). Besides, the growth inhibition in assay [3] (setting [7]) was -1%; in assay [3] (setting [8]), 72% (active); in assay [3] (at 50.0 µM), 96.5% (active); in assay [4] (setting [7]) it was -4%; in assay [4] (setting [8]), 58%; in assay [4] (at 50.0 µM), 94.2% (active). The growth inhibition in assay [5] (setting [7]) is 4%; in assay [5] (setting [8]) it was 94% (active); in assay [5] (at 50.0 µM), 95% (active); in assay [6] (setting [7]), -2%; in assay [6] (setting [8]), 86% (active); in assay [6] (at 50.0 µM), 91% (active).
For `CCC(=O)O[C@H]1CC[C@H]2[C@@H]3CCC4=C/C(=N/OC(=O)c5cccc6c(=O)c7ccccc7[nH]c56)CC[C@]4(C)[C@H]3CC[C@]12C`, the growth inhibition in assay [1] (setting [7]) was 29%; in assay [1] (setting [8]) it was 83% (active); in assay [1] (at 50.0 µM) it was 53.8%; in assay [2] (setting [7]), 26%; in assay [2] (setting [8]) it was 31%; in assay [2] (at 50.0 µM) it was 77.4% (active). In addition, the growth inhibition is -26% in assay [3] (setting [7]); 52% in assay [3] (setting [8]); 79.3% (active) in assay [3] (at 50.0 µM); -14% in assay [4] (setting [7]); 43% in assay [4] (setting [8]); 47.1% in assay [4] (at 50.0 µM). The growth inhibition is 10% in assay [5] (setting [7]); 66% in assay [5] (setting [8]); 74.4% (active) in assay [5] (at 50.0 µM); 29% in assay [6] (setting [7]); 40% in assay [6] (setting [8]); 17.6% in assay [6] (at 50.0 µM).
As to `CN1CN(c2ccccc2)C2(CCN(C3Nc4ccccc4O3)CC2)C1=O` (centres undefined), the growth inhibition was 7% in assay [1] (setting [7]); 33% in assay [1] (setting [8]); 40% in assay [1] (at 50.0 µM); 2% in assay [2] (setting [7]); 26% in assay [2] (setting [8]); 44.5% in assay [2] (at 50.0 µM). Also, the growth inhibition is -1% in assay [3] (setting [7]); 30% in assay [3] (setting [8]); 58.5% in assay [3] (at 50.0 µM); 31% in assay [4] (setting [7]); 42% in assay [4] (setting [8]); 35% in assay [4] (at 50.0 µM). The growth inhibition was -16% in assay [5] (setting [7]); -4% in assay [5] (setting [8]); 50.8% in assay [5] (at 50.0 µM); 10% in assay [6] (setting [7]); 57% in assay [6] (setting [8]); 45.6% in assay [6] (at 50.0 µM).
Take `CC(=O)OC(C)(C)/C=C/C(=O)[C@](C)(O)[C@H]1[C@H](O)C[C@@]2(C)[C@@H]3CC=C4[C@@H](C[C@H](O)[C@H](O)C4(C)C)[C@]3(C)C(=O)C[C@]12C`: the growth inhibition in assay [1] (setting [7]) was 15%; in assay [1] (setting [8]), 98% (active); in assay [1] (at 50.0 µM) it was 92.1% (active); in assay [2] (setting [7]) it was 52%; in assay [2] (setting [8]), 99% (active); in assay [2] (at 50.0 µM), 93.5% (active). In addition, the growth inhibition in assay [3] (setting [7]) is 13%; in assay [3] (setting [8]), 98% (active); in assay [3] (at 50.0 µM), 93.3% (active); in assay [4] (setting [7]), 43%; in assay [4] (setting [8]) it was 98% (active); in assay [4] (at 50.0 µM) it was 91.1% (active). Moreover, the growth inhibition in assay [5] (setting [7]) was 65%; in assay [5] (setting [8]), 99% (active); in assay [5] (at 50.0 µM), 91.5% (active); in assay [6] (setting [7]), 55%; in assay [6] (setting [8]) it was 98% (active); in assay [6] (at 50.0 µM), 91.8% (active).
On to `Cc1oc2c([N+](=O)[O-])cccc2c1[N+](=O)[O-]`, for which the growth inhibition in assay [1] (setting [7]) is 98% (active); in assay [1] (setting [8]), 98% (active); in assay [1] (at 50.0 µM), 99.5% (active); in assay [2] (setting [7]) it was 99% (active); in assay [2] (setting [8]), 99% (active); in assay [2] (at 50.0 µM), 99.8% (active). The growth inhibition in assay [3] (setting [7]) was 99% (active); in assay [3] (setting [8]) it was 98% (active); in assay [3] (at 50.0 µM), 99.6% (active); in assay [4] (setting [7]) it was 98% (active); in assay [4] (setting [8]), 98% (active); in assay [4] (at 50.0 µM), 98.8% (active). Also, the growth inhibition was 99% (active) in assay [5] (setting [7]); 99% (active) in assay [5] (setting [8]); 52.2% in assay [5] (at 50.0 µM); 98% (active) in assay [6] (setting [7]); 98% (active) in assay [6] (setting [8]); 99.7% (active) in assay [6] (at 50.0 µM).
For `NC(=O)c1ccc(N)nc1`, the growth inhibition in assay [1] (setting [7]) was 5%; in assay [1] (setting [8]) it was 30%; in assay [1] (at 50.0 µM), 20.9%; in assay [2] (setting [7]) it was -28%; in assay [2] (setting [8]) it was -14%; in assay [2] (at 50.0 µM), -14%. Moreover, the growth inhibition was -13% in assay [3] (setting [7]); 3% in assay [3] (setting [8]); 19.4% in assay [3] (at 50.0 µM); 10% in assay [4] (setting [7]); 15% in assay [4] (setting [8]); 4.4% in assay [4] (at 50.0 µM). Moreover, the growth inhibition in assay [5] (setting [7]) was -12%; in assay [5] (setting [8]), 12%; in assay [5] (at 50.0 µM) it was 11.2%; in assay [6] (setting [7]), -10%; in assay [6] (setting [8]), 8%; in assay [6] (at 50.0 µM) it was 7.75%.
Turning to `CC(=O)C(Br)C(C)=O.CC(=O)C(Br)C(C)=O.CC(=O)C(Br)C(C)=O.[Rh]`, the growth inhibition in assay [1] (setting [7]) is 4%; in assay [1] (setting [8]), -2%; in assay [1] (at 50.0 µM) it was 99.2% (active); in assay [2] (setting [7]), -22%; in assay [2] (setting [8]) it was 1%; in assay [2] (at 50.0 µM), 99.6% (active). For the same compound, the growth inhibition in assay [3] (setting [7]) is -1%; in assay [3] (setting [8]) it was 0%; in assay [3] (at 50.0 µM), 99.6% (active); in assay [4] (setting [7]), 4%; in assay [4] (setting [8]), 4%; in assay [4] (at 50.0 µM) it was 93.7% (active). In addition, the growth inhibition in assay [5] (setting [7]) was 1%; in assay [5] (setting [8]), -7%; in assay [5] (at 50.0 µM), 99.4% (active); in assay [6] (setting [7]), 6%; in assay [6] (setting [8]), -18%; in assay [6] (at 50.0 µM), 99.2% (active).

The values are drawn from PubChem BioAssay (NCI).
